From PubChem BioAssay (Tox21)
Inconclusive results are not listed. Active and inactive are the calls of the source. Calls follow the shape of the dose curve; as a rule, active = well fitted activation curve with a large enough effect in the repeat runs; inconclusive = weak or mixed curves; inactive = flat fitted curve, though single readings scatter.

Assay: A CellTox Green Cytotoxicity Assay to monitor cytotoxicity in HepG2 cells - 32 hour (AID 1224883); also: nearly all actives have a fitted effect of over 50% in size
Settings: CellTox Green fluorescence; series mostly up to 76.8 µM; cytotoxicity increase: at the top concentration
Source text: National Center for Advancing Translational Sciences [NCATS]
NIH Chemical Genomics Center [NCGC]
U.S. Environmental Protection Agency [EPA]
National Institutes of Environmental Health Sciences [NIEHS]
National Toxicology Program [NTP]
Cell-based models are critical for drug discovery. Determining the natural cytotoxic effects resulting from test compounds is an essential research activity. A CellTox Green Cytotoxicity Assay to monitor cytotoxicity in real time of continues cell culture during 40 hours of the compound treatment was used to screen Tox21 10K library compounds in HepG2 cells. CellTox Green Cytotoxicity Assay is a nonlytic, homogeneous, biofluorescent method to measure cytotoxicity in cell culture after experimental manipulation. The assay system uses a proprietary asymmetric cyanine dye that is excluded from viable cells but preferentially stains the dead cell's DNA. […] Viable cells produce no appreciable increases in fluorescence. Therefore, the fluorescence signal produced by the binding interaction with dead cell DNA is proportional to cytotoxicity.
The mixture of HepG2 cell suspension and reagents were dispensed at 600cells/6 ul/well in 1536-well tissue culture treated black solid bottom plates using a Multidrop dispenser. After the assay plates were incubated at a 37 C/5% CO2 incubator for 5 hours, 23 nL of compounds dissolved in DMSO, positive and negative controls was transferred to the assay plate by a pintool work station. The plates were incubated at 37 C for 40 hours. The fluorescence intensity were measured at 0h, 8h, 16h, 24h, 32h and 40h time points using ViewLux plate reader during compound treatment.
% is scaled to controls: 0 for no effect and ±100 for the full control effect; potency is read from the fitted curve at half-maximal effect.

Compound	cytotoxicity increase	Potency
CCC(=O)O[C@@H]1C[C@H]2CC[C@]1(C)C2(C)C	-7.14% (inactive)	
CS(C)=O	-11.4% (inactive)	
C=CC(C)(O)CC/C=C(/C)CCC=C(C)C (stereo not given)	11.6% (inactive)	
CC(=O)CC/C=C(\C)CC/C=C(\C)CC/C=C(\C)CCC=C(C)C	-10.5% [at 35.3 µM] (inactive)	
C[C@]12CCC(=O)C=C1[C@@H]1C[C@@H]1[C@H]1[C@@H]3[C@@H]4C[C@@H]4[C@@]4(CCC(=O)O4)[C@@]3(C)CC[C@@H]12	6.12% [at 35.3 µM] (inactive)	
N#CCCCC(C#N)CCC#N (stereo not given)	-8.55% (inactive)	
C(/C=C/C=C/Nc1ccccc1)=Nc1ccccc1	-12.2% (inactive)	
O=C(OC1C[C@H]2CC[C@@H](C1)[N+]21CCCC1)C(O)(c1ccccc1)c1ccccc1 (stereo not given in full)	-1.84% [at 35.3 µM] (inactive)	
C=CC(=O)OCCCCCCCCCC	10% (inactive)	
CC(CCl)OC(C)CCl (stereo not given)	-7.51% (inactive)	
O=C1c2ccccc2C(=O)C1c1ccc2cc(S(=O)(=O)O)cc(S(=O)(=O)O)c2n1	-32.4% (inactive)	
c1ccc(-c2ccc(-c3ccccc3)cc2)cc1	2.09% [at 15.8 µM] (inactive)	
O=C(Cl)c1ccc(F)c(Cl)c1	0.601% (inactive)	
C/C(=C(\CCO)SS/C(CCO)=C(\C)N(C=O)Cc1cnc(C)nc1N)N(C=O)Cc1cnc(C)nc1N	-3.91% [at 35.3 µM] (inactive)	
C[C@H](N)C(=O)N[C@@H](C)C(=O)NC1[C@H]2CN(c3nc4c(cc3F)c(=O)c(C(=O)O)cn4-c3ccc(F)cc3F)C[C@@H]12 (stereo not given in full)	-20.5% [at 35.3 µM] (inactive)	
CCC(=O)O[C@]1(C(=O)COC)[C@@H](C)C[C@H]2[C@@H]3CCC4=CC(=O)C=C[C@]4(C)C3(F)[C@@H](O)C[C@@]21C (stereo not given in full)	-8.69% [at 35.3 µM] (inactive)	
OCCc1ccncc1	-11% (inactive)	
O=C(C1CCCCC1)N1CC(=O)N2CCCc3ccccc3C2C1 (stereo not given)	-14.9% [at 35.3 µM] (inactive)	
CCOC(C)OCC	-4.38% (inactive)	
O=C(O)c1ccccc1[N+](=O)[O-]	7.15% (inactive)	

Compound	cytotoxicity increase	Potency
CC(C)NC(=O)c1ccccc1N	-8.61% (inactive)	
O=[N+]([O-])c1ccccc1CCO	-2% (inactive)	
CCC(C(=O)O)c1ccc(N2Cc3ccccc3C2=O)cc1 (stereo not given)	-1.5% [at 35.3 µM] (inactive)	
[O-][n+]1ccc(Cl)cc1	-17.6% (inactive)	
Clc1cccc(C(c2ccc3nc[nH]c3c2)n2ccnc2)c1 (stereo not given)	-14.3% [at 35.3 µM] (inactive)	
CC(CN=Cc1ccccc1O)N=Cc1ccccc1O (stereo not given)	15.2% (inactive)	
CCCC1CCOC(C)S1 (stereo not given)	0.977% (inactive)	
Nc1ccc(F)cc1F	-3.53% (inactive)	
CC(C)Cc1nccs1	-3.61% (inactive)	
Cc1c(Nc2ncccc2C(=O)O)cccc1C(F)(F)F	-5.99% [at 35.3 µM] (inactive)	
OCCCO	-1.44% (inactive)	
CC/C=C\CCO	-0.0496% (inactive)	
N#C[C@@H]1CC(F)(F)CN1C(=O)CNC1CC2CCC(C1)N2c1ncccn1 (stereo not given in full)	0.316% (inactive)	
COC(=O)Cc1cccc2ccccc12	4.34% (inactive)	
C=C[Si](OCC)(OCC)OCC	-17.2% (inactive)	
CCCCCCCCCC(C)C=O (stereo not given)		21.9 µM (active)
CC(C)Oc1ccccc1O	-2.82% (inactive)	
C1=COCCC1	-5.51% (inactive)	
CC1(C)[C@@H]2CC[C@]3(C2)[C@@H]1C(=O)CCC3(C)C	-9.36% (inactive)	
Cc1cc(C)c(C)c(O)c1	2.55% (inactive)	
